High-throughput results deposited in PubChem BioAssay by several laboratories.
Mcl-1 Bim block = disrupts Bim peptide binding to human Mcl-1; 0.1% of 190,000 active; inhibition, % at 10 µM; Q07820; Bead-based flow cytometry, Bim peptide-Mcl-1 binding; in the data active means inhibition above about 40%
Target sequence (Q07820 whole entry, looked up): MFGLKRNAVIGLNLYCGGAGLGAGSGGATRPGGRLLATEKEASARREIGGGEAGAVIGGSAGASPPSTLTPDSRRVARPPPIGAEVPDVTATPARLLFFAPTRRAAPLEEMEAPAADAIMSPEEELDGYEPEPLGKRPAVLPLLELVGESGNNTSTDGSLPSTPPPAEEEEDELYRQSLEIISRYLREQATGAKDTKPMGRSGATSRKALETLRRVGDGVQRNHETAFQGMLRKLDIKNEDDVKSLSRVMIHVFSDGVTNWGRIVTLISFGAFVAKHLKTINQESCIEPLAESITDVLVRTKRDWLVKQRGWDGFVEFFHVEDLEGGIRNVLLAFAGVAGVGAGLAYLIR
MCL1-BIM inh = inhibitors of human MCL1 binding to BIM-BH3 peptide. AID 2057. 0.68% of 320,000 active. GST-MCL1 / FITC-Bim-BH3 fluorescence polarization. Q07820. inhibition, % at 10.9 µM;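 active means inhibition above the mean inhibition of all tested compounds plus 3 SD, set per campaign, cut at about 40% in these data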;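 further: higher means more loss of mP so more displacement of Bim peptide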
Mcl1 Bid PPI = disrupts binding of human Mcl-1 to Bid peptide | Q07820 | AID 1021 | TR-FRET Mcl-1/Bid-Dy647 peptide binding, 1536-well | 0.97% of 220,000 active | inhibition, % at 21.7 µM;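 active means compounds that cut the binding signal by more than half at the single screening dose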;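 further: His-tagged Mcl-1 with europium anti-His antibody binding Bid BH3 peptide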
Mcl1-Noxa inh = disrupts binding of human Mcl-1 to Noxa peptide; Q07820; TR-FRET Mcl-1/Noxa peptide binding, 2 h; inhibition, % at 21.7 µM; 1.5% of 220,000 active; AID 1022;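 active means compounds that cut the protein-peptide binding signal by more than 50% relative to plate controls in a single-dose test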;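 further: His-tagged Mcl-1 with rhodamine Noxa BH3 peptide and terbium anti-His antibody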
14-3-3 Bad inh = disrupts binding of bovine 14-3-3 zeta to phospho-Bad peptide; P63103; TR-FRET 14-3-3zeta/Dy647-pBad peptide displacement, 1 h; inhibition, % at 21.7 µM; 0.71% of 220,000 active; AID 781;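 active means inhibition above about 70%, limit read from the data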
Target sequence (P63103 whole entry, looked up): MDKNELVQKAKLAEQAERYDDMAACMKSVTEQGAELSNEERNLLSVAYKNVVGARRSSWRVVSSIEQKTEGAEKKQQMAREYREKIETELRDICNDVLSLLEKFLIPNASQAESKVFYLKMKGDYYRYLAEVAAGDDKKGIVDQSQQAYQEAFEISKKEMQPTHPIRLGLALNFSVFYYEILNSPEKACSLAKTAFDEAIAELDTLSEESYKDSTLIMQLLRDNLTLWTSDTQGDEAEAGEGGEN
Of the large screens only hits and unclear results are named; the others gave an inactive call; [ ] = remark or other dose. Sampled rows, rich in hits. Any-hit rate of the full collection: about 2.5%.

CCOc1ccccc1N1CCN(S(=O)(=O)CC)CC1	none
Cc1ccc(-c2[nH]c3ccccc3c2C(C[N+](=O)[O-])c2ccco2)cc1 (stereo not given)	none
COc1cc(/C=N/NC(=O)CN(Cc2ccccc2)S(=O)(=O)c2ccc3c(c2)OCCO3)ccc1O	none
Cc1ccc2nc(-c3ccc(NC(=O)CCS(=O)(=O)c4ccccc4)cc3)sc2c1	none
O=C(/C=C/c1ccccc1)c1cc(Br)ccc(=O)c1O	none
O=C(CSc1nc(O)c(Cc2ccccc2)c(=O)[nH]1)N1CCOCC1	none (no result: Mcl-1 Bim block)
O=C1CSC(c2ccncc2)N1Cc1ccccc1 (stereo not given)	Mcl1 Bid PPI 93
CSc1ccccc1NC(=O)CN(C)Cc1c(O)ccc2ccccc12	none (no result: Mcl-1 Bim block, Mcl1 Bid PPI, Mcl1-Noxa inh, 14-3-3 Bad inh)
COc1ccc(/C=C/C(=O)c2ccc(NC3=NCCCS3)cc2)cc1OC	Mcl1-Noxa inh 51
O=c1c2cnn(-c3ccccc3)c2nc(-c2cccs2)n1-c1cccc(Cl)c1	Mcl1 Bid PPI 79
COc1ccc(-c2csc3nc(-c4cccnc4)nc(Cl)c23)cc1OC	Mcl1-Noxa inh 58
CCOc1ccc(C=NC23CN4CN(CN(C4)C2)C3)cc1	none
Cc1ccc(S(=O)(=O)c2nc(C(C)(C)C)oc2N2CCOCC2)cc1	none
C=C(C)c1cccc(C(C)(C)NC(=O)Nc2ccc(C)cn2)c1	none
CC(CN1CCN(C)CC1)OC(=O)c1cccc(Cl)c1 (stereo not given)	none (no result: Mcl-1 Bim block)
O=C(Oc1cccnc1)c1ccco1	14-3-3 Bad inh 81
COc1ccccc1OCC(=O)N1CCCC(Nc2cccc(F)c2)C1 (stereo not given)	none (no result: Mcl-1 Bim block, Mcl1 Bid PPI, Mcl1-Noxa inh, 14-3-3 Bad inh)
COc1ccc(-c2nnc3n2-c2ccccc2SC3)cc1OC	14-3-3 Bad inh 78.1
Cc1nc(NC(=O)c2ccco2)sc1-c1csc(Nc2ccc(Cl)cc2Cl)n1	Mcl1 Bid PPI 87, Mcl1-Noxa inh 100, 14-3-3 Bad inh 87[fluorescence artefact?]
CN1CCN(Cc2nc3ccccc3c(=O)n2Cc2nc(-c3ccc([N+](=O)[O-])cc3)cs2)CC1	none
O=C(C(c1ccccc1)c1ccccc1)N1CCN(Cc2ccccn2)CC1	14-3-3 Bad inh 71.0
CC(C)OC(=O)c1ccccc1C(=O)c1ccc(N)c([N+](=O)[O-])c1	Mcl1-Noxa inh 61.5
O=C(Nc1ccccc1)c1cccc(C(=O)Nc2ccccc2)n1	none (no result: Mcl-1 Bim block, Mcl1 Bid PPI, Mcl1-Noxa inh, 14-3-3 Bad inh)
CC1CCC2C(=O)N(c3ccccc3OC(=O)c3ccccc3)C(=O)C2C1 (stereo not given)	none
COc1cc2c(cc1OC)CN(C(=O)CSc1nnc(C)s1)CC2	none
O=C(O)c1ccccc1NC(=S)NC(=O)c1sc2ccccc2c1Cl	Mcl1-Noxa inh 58
CCc1cc(C(c2ccc(F)cc2)N2CCOCC2)c(NC(=O)c2ccccc2)s1 (stereo not given)	Mcl1 Bid PPI 68
O=C(C1=C[C@H](C2CC2)C[C@H](OCCCCO)O1)N1CCN(Cc2ccccc2)CC1	none
CC(=O)C1=C(O)C(=O)N(c2cccnc2)C1c1ccc(Cl)cc1 (stereo not given)	14-3-3 Bad inh 83
Cc1c(C(=O)NCC2COc3ccccc3O2)oc2ccc(S(=O)(=O)N3CCOCC3)cc12 (stereo not given)	none
CN1/C(=C\C=N\NC(=O)c2ccccc2Br)C(C)(C)c2ccccc21	none
O=C(N/N=C/c1cccnc1)c1ccc(S(=O)(=O)N2CCCCCC2)cc1	none (no result: Mcl-1 Bim block)
O=C(Nc1ccccc1N1CCOCC1)c1cccs1	Mcl-1 Bim block 82.0
CN1CCN(S(=O)(=O)c2ccc(N3CCN(S(=O)(=O)/C=C/c4ccccc4)CC3)nc2)CC1	14-3-3 Bad inh 72
CCOc1ccccc1N1CCN(Cc2ccc(Br)s2)CC1	14-3-3 Bad inh 76
COc1cc(CNc2ccc(N3CCCC3)cc2)cc(Cl)c1OC	Mcl1-Noxa inh 72
CN(C)c1ccc(/C=N/NC(=O)c2cccc(C(=O)N/N=C/c3ccc(N(C)C)cc3)n2)cc1	Mcl1-Noxa inh 82
CC(=O)c1ccc(NC(=O)c2noc(C(C)C)c2[N+](=O)[O-])cc1	none
CN1CCN(c2ccc(NC(=O)Cc3ccccc3)cc2)CC1	none
COc1cc(/C=C2\SC(=O)NC2=O)ccc1Oc1ccc([N+](=O)[O-])cn1	none (no result: Mcl-1 Bim block)
CCOc1ccccc1-c1c2cc(O)c(=O)cc-2oc2cc(O)c(O)cc12	Mcl1-Noxa inh 59.1 (no result: MCL1-BIM inh)
COc1ccccc1CNC(=O)Cn1cnnn1	none (no result: Mcl-1 Bim block, Mcl1 Bid PPI, Mcl1-Noxa inh, 14-3-3 Bad inh)
FC(F)(F)c1nc(-c2cccs2)ncc1-c1nnnn1-c1ccc(Cl)cc1	Mcl1 Bid PPI 65
O=C(Nc1ccccc1)N1CCN(Cc2ccc3c(c2)OCO3)CC1	Mcl1 Bid PPI 58
CCOC(=O)C1=C(CSc2nc3c(cc2C#N)CN(C)CC3)OC(N)=C(C#N)C1c1ccc(F)cc1 (stereo not given)	MCL1-BIM inh 43
N#C/C(=C(/O)CSc1nnc(Cc2cccs2)n1C1CCCCC1)c1nc2ccccc2[nH]1	Mcl1-Noxa inh 52
c1ccc(CSc2nnc([C@@H]3CCCN3)o2)cc1	none
CN(C)c1ccc(NC(=O)Nc2ccc3snnc3c2)cc1	Mcl1-Noxa inh 93
S=C(NNc1ccnc2cc(Cl)ccc12)Nc1ccccc1Cl	Mcl1-Noxa inh 61.6
O=c1oc(-c2ccccc2)nc2sc3c(c12)CCC3	Mcl1-Noxa inh 59.6
CC(=O)C1=C(c2ccccc2)NC(=S)NC1c1ccc(O)c(O)c1 (stereo not given)	Mcl1-Noxa inh 52
CC1(C)Cc2c(c(N3CCOCC3)nc3sc(-c4ccc(C(=O)O)o4)c(N)c23)CO1	none
COc1cc(-c2ncc3ccccn23)cc(OC)c1OC	14-3-3 Bad inh 72.8
Cc1ccc(NC(=O)Cn2cccc2)cc1Cl	14-3-3 Bad inh active
Cn1c(NCCc2ccccc2)cc(=O)n(C)c1=O	none
COc1ccc(CN2CCN(C(=O)c3cccs3)CC2)cc1	none
O=C(CSc1nnc2scc(-c3ccccc3)n12)N1CCN(Cc2ccccc2)CC1	Mcl1 Bid PPI 95
CCN(CC)CCOc1ccc(/C(=C(/Cl)c2ccccc2)c2ccccc2)cc1	14-3-3 Bad inh 78
COc1ccc(N(C(=O)Cc2cccs2)C(C(=O)NC2CCCCC2)c2cccn2C)cc1 (stereo not given)	14-3-3 Bad inh 90
O=S1(=O)CCC(NC2CCCC2)C1 (stereo not given)	none (no result: Mcl-1 Bim block, Mcl1 Bid PPI, Mcl1-Noxa inh, 14-3-3 Bad inh)
Cc1ccc(C2SCC(=O)N2Cc2ccccc2)cc1 (stereo not given)	none (no result: Mcl-1 Bim block, Mcl1 Bid PPI, Mcl1-Noxa inh, 14-3-3 Bad inh)
O=C(Nc1cccc(Br)c1)/C(=C\c1cccnc1)NC(=O)c1ccco1	none
O=C(c1ccc2nc(-c3ccco3)c(-c3ccco3)nc2c1)N1CCN(c2ccccc2)CC1	Mcl1-Noxa inh 52
Cc1ccc(N2CC(C(=O)Nc3ccc(N(C)C)cc3)CC2=O)cc1C (stereo not given)	Mcl1-Noxa inh 75
C=CCN(CC=C)S(=O)(=O)c1ccc(NC(=S)NC(=O)c2ccco2)cc1	none
COc1cc(CN2CCC(n3nccc3NC(=O)C3CCOC3)CC2)ccc1F (stereo not given)	none (no result: Mcl-1 Bim block, Mcl1 Bid PPI, Mcl1-Noxa inh, 14-3-3 Bad inh)
O=C(COC(=O)c1ccc(OC(F)F)cc1)NCCCN1CCCC1=O	none (no result: Mcl-1 Bim block)
